# According to PubChem BioAssay:
# Inconclusive results are not listed. Calls of active or inactive are those of the source.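 Rule for the calls, unless noted: active = compounds lowering colon cancer cell viability after pretreatment blocking the GSK3B kinase; inactive = the rest.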
# Key:
# [1] = stimulators of insulin release from INS-1E, primary screen, cell-based, 5 mM glucose, NPC library (AID 1117329;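 active = compound raises insulin release from rat beta cells at 5 mM glucose, no numeric limit stated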); settings: rat INS-1E insulin secretion, at 10 µM, stronger effect = higher value
# [2] = growth inhibition of GSK3B-pretreated HCT116 cells – cell-based, CellTiter-Glo, 0.2 to 20 µM (AID 1117336); settings: HCT116 viability after GSK3B inhibitor, at 20 µM, stronger effect = higher value
# [3] = inhibition of endothelial tube formation, primary screen, imaging, VEGF stimulated, CD31 staining, tube area, NPC library (AID 1117340;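 active = compound that reduces growth-factor-driven endothelial tube area in a mixed cell culture, no cutoff stated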); settings: VEGF-stimulated ADSC/ECFC co-culture, at 10 µM, stronger effect = higher value
# [4] = glucagon-like peptide 1 release enhancers, primary assay, NCI-H716 cell line, NPC library (AID 1117341;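 active = compound raises GLP1 secretion from the human gut endocrine cells, with no numeric limit stated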); settings: NCI-H716 cells, at 10 µM, stronger effect = higher value
# [5] = HCT116 colon cancer cell growth inhibition, primary screen, CellTiter-Glo luminescence, NPC library (AID 1117342;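 active = compounds that lower survival of HCT116 colon cancer cells in the luminescence readout, no numeric limit stated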); settings: at 20 µM (top of the series)
# [6] = CellTiter-Glo luminescent readout of SW480 viability loss, NPC library primary (AID 1117343;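 active = compounds that lower viability of the colon cancer cells in the luminescence readout, with no numeric limit stated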); settings: CellTiter-Glo luminescence; at 20 µM (top of the series)
# [7] = decreased DLD-1 cellular survival, CellTiter-Glo luminescent readout, NPC compound collection, primary HTS (AID 1117346;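 active = compounds that lower survival of DLD-1 colon cancer cells in the luminescence readout, no cutoff given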); settings: DLD-1 viability, CellTiter-Glo luminescence; at 20 µM (top of the series)
# [8] = biological target: 6-phosphogluconate dehydrogenase, decarboxylating (Homo sapiens) (UniProt P52209); experiment: 6PGD enzyme inhibitors, primary screen, biochemical, human, recombinant enzyme, NADPH absorbance (AID 1159550;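 active = at least 20% inhibition of 6-phosphogluconate dehydrogenase activity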); settings: recombinant 6PGD, NADPH absorbance 341 nm; at 10 µM; stronger effect = higher value
# [9] = differential killing of epithelial or mesenchymal cells, primary screen, imaging, PC-3E GFP, TEM4-18 mCherry, co-culture (AID 1345086;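 active = compounds killing one labelled cell type while sparing the other, by normalised counts and ratio limits, not self-fluorescent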;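 for all read-outs here: cells exposed to compound for 72 h before imaging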;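 for red/green cell ratio (normalised): normalised mesenchymal count divided by normalised epithelial count so high means epithelial killing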); settings: imaging cell counts, at 1 µM; for red/green cell ratio (normalised): actives lie on both sides, counts scaled to control wells, 1 = unselective
# [10] = growth inhibition of DIPG glioma cells, dose response, cell-based, SU-DIPG-XIII, MIPE4.0, CellTiter-Glo, qHTS (AID 1347061; cut-off not given, nearly all actives have AC50 up to about 37 µM;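 note: cells exposed to compound for 48 hours before readout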); settings: SU-DIPG-XIII viability, CellTiter-Glo ATP luminescence
# [11] = growth inhibition of DIPG glioma cells, dose response, cell-based, JHH-DIPG-1, MIPE4.0, CellTiter-Glo, qHTS (AID 1347062; cut-off not given, nearly all actives have AC50 up to about 27 µM;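 for AC50: cells exposed to compound for two days before readout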); settings: JHH-DIPG-1 viability, CellTiter-Glo ATP luminescence
# [12] = growth inhibition of DIPG glioma cells, dose response, cell-based, SU-DIPG-IV, MIPE4.0, CellTiter-Glo, qHTS (AID 1347063; cut-off not given, nearly all actives have AC50 up to about 30 µM;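 note: compound exposure lasted 48 hours before the viability readout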); settings: SU-DIPG-IV viability, CellTiter-Glo ATP luminescence
# [13] = growth inhibition of DIPG glioma cells, dose response, cell-based, SU-DIPG-XVII, MIPE5.0, CellTiter-Glo, qHTS (AID 1347060; cut-off not given, nearly all actives have AC50 up to about 26 µM;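 for AC50: cells exposed to compound for 48 hours before viability readout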); settings: SU-DIPG-XVII viability, CellTiter-Glo ATP luminescence
# [14] = growth inhibition of DIPG glioma cells, dose response, cell-based, SU-DIPG-XIII, MIPE5.0, CellTiter-Glo, qHTS (AID 1347064; cut-off not given, nearly all actives have AC50 up to about 23 µM); settings: SU-DIPG-XIII viability, CellTiter-Glo ATP luminescence
# [15] = measured here: epithelial PC-3E GFP cell survival
# [16] = measured here: mesenchymal TEM4-18 mCherry cell survival
# Sequence of 6-phosphogluconate dehydrogenase, decarboxylating (Homo sapiens) (P52209 whole entry, looked up): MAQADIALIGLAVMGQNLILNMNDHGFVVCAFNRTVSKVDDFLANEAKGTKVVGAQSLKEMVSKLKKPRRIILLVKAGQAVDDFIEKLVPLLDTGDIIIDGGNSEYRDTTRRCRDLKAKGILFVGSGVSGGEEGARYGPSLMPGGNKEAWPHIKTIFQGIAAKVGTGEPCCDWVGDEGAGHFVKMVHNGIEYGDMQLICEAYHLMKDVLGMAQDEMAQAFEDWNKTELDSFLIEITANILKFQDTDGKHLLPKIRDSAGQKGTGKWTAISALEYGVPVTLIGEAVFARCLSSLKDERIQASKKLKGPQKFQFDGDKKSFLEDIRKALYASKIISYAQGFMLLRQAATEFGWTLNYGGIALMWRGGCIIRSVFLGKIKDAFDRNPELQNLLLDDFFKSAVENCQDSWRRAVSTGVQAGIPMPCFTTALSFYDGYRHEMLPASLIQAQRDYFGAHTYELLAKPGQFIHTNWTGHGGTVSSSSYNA
Structure (SMILES),insulin secretion stimulation [1],viability decrease [2],tube area decrease [3],GLP1 secretion stimulation [4],inhibition of viability [5],viability decrease (inhibition) [6],viability decrease (inhibition) [7],inhibition [8],red/green cell ratio (normalised) [9],"normalised cell number [9, 15]","normalised cell number [9, 16]",outcome [10],outcome [11],outcome [12],outcome [13],outcome [14],AC50 [10],AC50 [11],AC50 [12],AC50 [13]
OC[C@H]1O[C@@H](Oc2ccc(O)cc2)[C@H](O)[C@@H](O)[C@@H]1O,-0.6% (inactive),-2.2% (inactive),1% (inactive),-2.9% (inactive),-1.8% (inactive),2.3% (active),-10.8% (inactive),17.9% (inactive),1.05 (inactive),1.15,1.21,inactive,inactive,inactive,–,–,–,–,–,–
CCCc1cc(C(N)=S)ccn1,-1.7% (inactive),-13.4% (inactive),1% (inactive),-0.6% (inactive),6.7% (inactive),5.3% (inactive),-3.5% (inactive),3.48% (inactive),0.84 (inactive),1.14,0.96,–,inactive,–,inactive,inactive,–,–,–,–
Cc1cccc(N(C)C(=S)Oc2ccc3ccccc3c2)c1,0.4% (inactive),50% (active),-39% (inactive),-2.7% (inactive),58.6% (active),35.1% (inactive),56.8% (active),6.26% (inactive),1.19 (inactive),1.22,1.46,–,inactive,–,–,inactive,–,–,–,–
Cn1c(=O)c2c(ncn2CC(O)CO)n(C)c1=O (configuration not stated),1.1% (inactive),-2.9% (inactive),-11.6% (inactive),-0.3% (inactive),7.4% (inactive),12.3% (inactive),5.3% (inactive),-4.2% (inactive),1.41 (inactive),0.78,1.1,inactive,inactive,inactive,–,inactive,–,–,–,–
CC/C(=C(/CC)c1ccc(O)cc1)c1ccc(O)cc1,0.8% (inactive),90.8% (active),20.8% (inactive),16.6% (inactive),94.3% (active),97.7% (active),98.4% (active),8.9% (inactive),1.15 (inactive),1.1,1.27,–,inactive,–,inactive,inactive,–,–,–,–
Nc1ncnc2c1ncn2[C@@H]1O[C@H](CO)[C@@H](O)[C@H]1O,2.7% (inactive),41.9% (inactive),30.3% (inactive),-0.1% (inactive),33.7% (inactive),27% (inactive),19.1% (inactive),2.2% (inactive),1.15 (inactive),0.81,0.94,–,–,–,–,–,18.7 µM (active),0.935 µM (active),–,–
Cc1onc(-c2ccccc2Cl)c1C(=O)N[C@@H]1C(=O)N2[C@@H]1SC(C)(C)[C@@H]2C(=O)O,-0.3% (inactive),-27.7% (inactive),12.2% (inactive),-1% (inactive),19.2% (inactive),-3.3% (inactive),-0.7% (inactive),-7.26% (inactive),1.1 (inactive),1.34,1.48,inactive,–,inactive,–,–,–,–,–,–
COc1ccc(C(=O)CC(=O)c2ccc(C(C)(C)C)cc2)cc1,1.3% (inactive),-88.8% (inactive),-15.2% (inactive),-3.2% (inactive),15.8% (inactive),18.1% (inactive),16.6% (inactive),-0.365% (inactive),1.31 (inactive),0.9,1.18,–,–,–,–,–,–,3.72 µM (active),5.26 µM (active),–
CCCN(CCC)C(=O)C(CCC(=O)O)NC(=O)c1ccccc1 (configuration not stated),1.3% (inactive),-11.7% (inactive),-25.9% (inactive),0.4% (inactive),-4.15% (inactive),-0.1% (inactive),-14.6% (inactive),1.53% (inactive),1.08 (inactive),0.92,1,–,–,–,–,inactive,–,–,–,26.3 µM (active)
